Pf growth 48h – inhibits P. falciparum growth in the first generation, 48 h. AID 504832. Potency, µM (titrated, usually from 28.7 µM), inactives show at the highest dose activity change, negative = inhibition, usual class: inhibitors. 5.9% of 310,000 active. P. falciparum luciferase growth in erythrocytes, 48 h; further: on the % scale 0 is the no-effect control and ±100 the full control effect
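In quantitative HTS format, infected erythrocytes bearing luciferase-reporter parasites were treated for a single generation at 37 C. Luminescence after adding detection reagent served as the growth measure.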
Sm TGR inh – blocks Schistosoma mansoni thioredoxin glutathione reductase; Q962Y6; 3% of 360,000 active; AID 485364; purified TGR, DTNB reduction, TNB absorbance 405 nm; Potency, µM (doses to about 114 µM), for inactives: top-dose activity change, negative = inhibition, most hits filed as inhibitors; further: on the % scale 0 is the no-effect control and ±100 the full control effect; nearly all actives have a fitted effect of over 60% in size
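Kinetic colorimetric format: TGR-catalysed, NADPH-driven DTNB reduction monitored via TNB absorbance. Enzyme dispensed at 20 nM; compound exposure 15 min at room temperature before reaction start.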
Pf growth 96h – P. falciparum growth inhibition at 96 hours | P. falciparum luciferase reporter growth, 96 h | Potency, µM (doses to about 28.7 µM), without a hit: top-dose activity change, negative = inhibition, most hits filed as inhibitors | AID 504834 | 6.9% of 320,000 active; further: on the % scale 0 is the no-effect control and ±100 the full control effect
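Infected RBCs, 2% Hct / 0.05% parasitemia final; luciferase-reporter P. falciparum; cpd 96 h, 37 C, 5% CO2; luciferase detection reagent; luminescence.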
SARS PLP yeast – blocks SARS-CoV papain-like protease in a yeast assay. AID 485353. Potency, µM (titrated, usually from 32.9 µM), for inactives: at the top dose activity, positive = growth rescue, actives largely listed as activators. 0.19% of 330,000 active. S. cerevisiae expressing SARS-CoV PLpro, growth rescue; calls by dose curve; further: 0% is about no effect; nearly all actives have a fitted effect of over 55% in size
Starred values were filed as active, the others as inactive; ? = inconclusive; . = no result shown; [ ] = remark or other dose. Compounds with a hit are over-represented: about 12% of the library has one in this group of screens. Unless noted, the call rests on the fitted dose curve; in most records, active means well fitted curve in the direction sought with a large enough effect; inconclusive means small, poorly fitted or top-dose-only effect, or another doubt; inactive means no such curve, though single readings can be large; an effect the other way counts as inactive or inconclusive. Potency means the concentration at half of the fitted maximal effect.

SMILES	Pf growth 48h	Sm TGR inh	Pf growth 96h	SARS PLP yeast
COc1ccc(C(=O)COC(=O)CCS(=O)(=O)c2ccc(C)cc2)c(OC)c1	?	-2%	12%	9%
CCOC(=O)N1CCC(Nc2c(Nc3cccc(CC)c3)c(=O)c2=O)CC1	10µM*	-13%	?	-1%
NC(=O)C1CCN(C2CC(=O)N(Cc3cccs3)C2=O)CC1 (configuration not stated)	.	35µM*	0%	-55%
CC1CN(C(=O)Nc2ccc(C(=O)NCc3cccc(F)c3)cc2)c2ccccc2S1 (configuration not stated)	.	6%	.	.
COc1ccc(-c2ccnc3c2c(=O)n(C)c(=O)n3C)cc1OC	.	14%	.	.
COc1ccc(Cn2ccc3nc(C)c(C(=O)NCc4cccc(OC)c4)cc3c2=O)cc1	.	1%	.	.
O=C(NCCNC(=O)c1ccc(Br)o1)c1cccnc1	13%	-26%	-28%	-4%
Oc1ccc(C[C@H]2CNCCN2CCc2cccc3ccccc23)cc1	5.2µM*	-15%	4.7µM*	4%
CCOC(=O)C1CCCN(S(=O)(=O)c2cc3c4c(c2)CC(=O)N4CCC3)C1 (configuration not stated)	.	12%	.	.
CN(C)c1ccc(CN(CC2CCCO2)C(=O)COc2ccc(Cl)cc2)cc1 (configuration not stated)	.	2%	.	.
CCN(CC)S(=O)(=O)c1ccc(OCC(=O)NCc2ccccc2)cc1	?	-9%	9.3µM*	0%
COc1ccccc1CNC(=O)COCc1cc(-c2ccc3c(c2)OCO3)on1	.	5%	.	.
COc1ccc(OCCCC(=O)Nc2cc(Cl)ccc2-n2cncn2)cc1	?	-3%	?	2%
CCOC(=O)CNS(=O)(=O)c1ccc(S(=O)(=O)NC2CC2)cc1	2%	1%	?	1%
Cc1ccc2oc(C(Cl)(Cl)Cl)cc(=O)c2c1	3.3µM*	6%	1.9µM*	-8%
CCCn1cc(S(=O)(=O)CC(=O)Nc2ccc(OC)cc2OC)c2ccccc21	?	-23%	?	8%
COc1cc2c(cc1OC)C(c1cc3cccc(C)c3[nH]c1=O)N(C(=O)c1ccco1)CC2 (configuration not stated)	12µM*	-14%	-6%	1%
CCOC(=O)c1[nH]c2c(c1C)C(=O)CC(c1ccc(OCC)c(OC)c1)C2 (configuration not stated)	.	-1%	-5%	1%
Cc1ccc(N2C(=O)CN(Cc3ccccc3)C2=S)cc1C	?	5%	?	-1%
Oc1cccc2ccc[n+](CC(O)Cn3c4ccccc4c4ccccc43)c12 (configuration not stated)	1µM*	-12%	?	-4%
CC1CN(S(=O)(=O)c2ccc(NC(=O)c3cc(-c4ccccc4O)n[nH]3)cc2)CC(C)O1 (configuration not stated)	1.7µM*	7%	0.93µM*	3%
COc1ccccc1CNC1CCN(Cc2ccccc2)CC1	-14%	-18%	?	5%
CCCNC(=O)CS(=O)Cc1nc(-c2ccc(OC)cc2)oc1C (configuration not stated)	.	50µM*	15µM*	13%
COc1ccc(CN2CCSCC2)c(OC)c1C	-15%	7%	?	8%
O=C(Cc1ccc(Cl)cc1)NCCS(=O)(=O)N1CCN(c2ccccc2F)CC1	?	-7%	?	-9%
SMILES	Pf growth 48h	Sm TGR inh	Pf growth 96h	SARS PLP yeast
COc1ccc(C(C(=O)NC2CCCC2)N(Cc2cccnc2)C(=O)Cc2cccs2)cc1OC (configuration not stated)	-14%	-6%	-8%	-2%
COc1ccc(NC(=O)c2cc3c(=O)n(C)c4cc(Cl)ccc4c3s2)cc1Cl	.	11%	.	.
Cn1ncc(C#N)c1NC(=O)c1nn2cccnc2c1Cl	5%	-6%	4.7µM*	-3%
COc1ccc(Cl)cc1S(=O)(=O)NC(C)C(=O)NCCCn1ccnc1 (configuration not stated)	3%	-5%	13µM*	-5%
O=C(CC(O)(c1ccccc1)C(F)(F)C(F)F)c1cccs1 (configuration not stated)	-6%	-9%	-27%	.
Cc1nc(SCC(=O)NCc2ccc3c(c2)OCO3)nc(C)c1C	.	.	.	-3%
CSc1ccc(CCNC(=O)CN2C(=O)COc3ccc(S(=O)(=O)N4CCCC4)cc32)cc1	.	-8%	.	.
COc1ccccc1Sc1nc(-c2ccccn2)ncc1OC	?	-3%	?	2%
COc1ccc(O)c(CN2CCN(CCc3ccccc3)C(CCO)C2)c1 (configuration not stated)	0%	-21%	?	-2%
CC1(C)CC2CC(C)(CN2S(=O)(=O)c2ccc(C(=O)Nc3ccc(S(=O)(=O)N4CCOCC4)cc3)cc2)C1 (configuration not stated)	10µM*	-1%	?	8%
Cc1ccc(OCC(=O)N/N=C\c2cccn2C)c([N+](=O)[O-])c1	9%	2%	-21%	-1%
COc1ccc(CNC(=O)CCCn2nc(C)n3ccnc3c2=O)cc1	4%	4%	10%	3%
CC1(C)CC(=O)C2=C(C1)c1c(ccc3ccccc13)NC2c1ccco1 (configuration not stated)	?	45µM*	.	-3%
COc1cc2c(cc1OC)C1O[C@](CCCCN3C(=O)c4ccccc4C3=O)(C2)OC2=C1C(=O)OC1(CCCCC1)C2	?	4.5µM*	?	-1%[6.58 µM]
CCS(=O)(=O)C1=NN2C(=N)/C(=C\c3ccc(OC(=O)c4ccco4)cc3)C(=O)N=C2S1	-16%	35µM*	-22%	?
CC1Cn2c(nnc2-c2cc3ccccc3cc2O)S1 (configuration not stated)	1.7µM*	-3%	.	10%
COc1ccc(N2CCN(c3oc(COc4ccccc4)nc3C#N)CC2)cc1	13µM*	6%	55%	0%
N#Cc1ccc(/C=C/C(=O)c2cccnc2)cc1	8%	28µM*	-9%	-25%
CCCN(CCC)c1nc(C#N)nc(N(CCC)CCC)n1	12µM*	-5%	8.3µM*	-3%
CC(=O)OC(C(=O)NC1CCCCC1)c1ccccc1F (configuration not stated)	3%	6%	9.3µM*	1%
COc1ccc(C(=O)NNC(=O)c2cc3cccc(OC)c3oc2=O)cc1	1%	-1%	?	0%
CCN(C(=O)Cn1nc(Cc2ccncc2)c2ccccc2c1=O)c1ccc(OC)cc1	.	-6%	.	.
CCOC(=O)c1nnn(-c2nonc2N)c1-c1ccc(Cl)cc1	12µM*	6%	?	0%
O=C(CNC(=O)c1ccc(F)cc1)N/N=C/c1cc(Br)ccc1OC(=O)/C=C/c1ccco1	13µM*	0%	?	-1%
